Screening results: PubChem BioAssay, National Center for Advancing Translational Sciences (NCATS)
NPC1 prom act: activators of NPC1 promoter | Huh7 NPC1 promoter luciferase reporter, 24 h | Potency, µM (series often up to 9.22 µM), inactives show at the highest dose activation, most hits filed as activators | 2.4% of 320,000 active | AID 485313; further: % of control where 0% means no effect; nearly all actives have a fitted effect of over 60% in size
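Readout is luciferase luminescence, reflecting NPC1 promoter activation in stably transfected Huh7 cells after 24 h compound exposure at 37 °C in reduced-serum medium with 10% FBS.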
SMN2 splice enh: SMN2 splice variant enhancement. HEK293 SMN2-luciferase splicing reporter, luminescence, 30-36 h. Potency, µM (top dose mostly 46.1 µM), inactives show at the top dose activity change, positive = activation, most hits filed as activators. 2.8% of 210,000 active. AID 1458; further: % of control where 0% means no effect; nearly all actives have a fitted effect of over 55% in size
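HEK293 cells carry an SMN2 minigene-luciferase reporter in which exon 7 inclusion puts luciferase in frame. Cells were seeded at 2000 cells/well, attached for 10-12 hours, then exposed to compounds for 30-36 hours at 37C before ONE-Glo luminescence.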
Rab9 promoter act: Rab9 promoter activation; Huh7 Rab9 promoter-luciferase reporter, luminescence, 24 h; Potency, µM (highest dose often 9.22 µM), without a hit: top-dose activation, negative = inhibition, actives largely listed as activators; AID 485297; 2.8% of 320,000 active; further: % of control where 0% means no effect; nearly all actives have a fitted effect of over 60% in size
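Huh7 cells stably carrying Rab9 promoter–luciferase reporter, plated 1500 cells/well, compound added after 2 h and incubated 24 h at 37 °C; luciferase luminescence then read after 10 min with detection reagent.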
FLuc counter: firefly luciferase modulation, counter-screen for miR-21 project | AID 588342 | 6.9% of 360,000 active | purified FLuc, Km substrates, luminescence inhibition | P08659 | Potency, µM (series often up to 57.5 µM), for inactives: at the highest dose activity change, negative = inhibition, actives largely listed as inhibitors;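 further: plate controls were vehicle for no effect and reference inhibitor for full effect; nearly all actives have a fitted effect of over 55% in size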
Target sequence (P08659 whole entry, looked up): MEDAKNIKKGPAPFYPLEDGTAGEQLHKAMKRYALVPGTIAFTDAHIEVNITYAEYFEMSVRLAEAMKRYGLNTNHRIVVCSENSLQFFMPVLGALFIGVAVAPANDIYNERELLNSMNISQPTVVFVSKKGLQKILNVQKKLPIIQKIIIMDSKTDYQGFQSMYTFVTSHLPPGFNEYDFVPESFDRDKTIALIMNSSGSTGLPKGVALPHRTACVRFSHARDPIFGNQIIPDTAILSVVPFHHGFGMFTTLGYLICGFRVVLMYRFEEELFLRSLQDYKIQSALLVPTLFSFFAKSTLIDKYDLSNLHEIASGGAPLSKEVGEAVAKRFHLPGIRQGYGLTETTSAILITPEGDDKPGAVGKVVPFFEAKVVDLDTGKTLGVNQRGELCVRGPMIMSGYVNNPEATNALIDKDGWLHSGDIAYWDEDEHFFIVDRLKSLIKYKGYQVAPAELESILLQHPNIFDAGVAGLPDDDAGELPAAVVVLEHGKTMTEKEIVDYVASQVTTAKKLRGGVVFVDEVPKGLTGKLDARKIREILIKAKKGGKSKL
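Purified P. pyralis luciferase (10nM final) with 10uM D-luciferin and 10uM ATP (Km levels) in 50mM Tris acetate pH 7.5, 10mM Mg acetate, 0.01% Tween-20, 0.05% BSA; qHTS 6-point titration, ~60 µM downward; luminescence read.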
ELG1 genotox: genotoxicity induction in ELG1-luciferase HEK293T cells; Potency, µM (series often up to 46 µM), without a hit: at the highest dose activity change, positive = activation, usual class: activators; 1.3% of 330,000 active; HEK293T ELG1-luciferase reporter, luminescence, 16 h; further: % of control where 0% means no effect; nearly all actives have a fitted effect of over 60% in size
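Cells (2,000/well) expressing the ELG1-luciferase fusion are dosed by pin tool and kept 16 hr at 37 °C, 5% CO2. Signal comes from ONE-Glo luciferase reagent after 30 min at room temperature.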
uPA generation: cell surface uPA generation inhibition; cell surface uPA generation assay, qHTS; Potency, µM (doses to about 38.3 µM), for inactives: at the top dose activity change, negative = inhibition, usual class: inhibitors; 0.31% of 330,000 active; AID 540303; active means well fitted inhibition curve with a large enough effect; inconclusive means small, poorly fitted or top-dose-only effect; inactive means no such curve, though single readings can be large or run the other way; tested in mouse RAW 264.7 cells; further: on the % scale 0 is the no-effect control and ±100 the full control effect; nearly all actives have a fitted effect of over 55% in size
* marks the source's active call; other numbers are inactive results; ? = inconclusive; . = no result given; [ ] = remark or other dose. A selection: hits, their analogues and other compounds. The true share with any hit is near 7.3%. Unless noted, the call rests on the fitted dose curve; in most records, active means well fitted curve in the direction sought with a large enough effect; inconclusive means small, poorly fitted or top-dose-only effect, or another doubt; inactive means no such curve, though single readings can be large; an effect the other way counts as inactive or inconclusive. Potency means the concentration at half of the fitted maximal effect.

SMILES | NPC1 prom act | SMN2 splice enh | Rab9 promoter act | FLuc counter | ELG1 genotox | uPA generation
Oc1ccc(N=Nc2c(O)ccc3ccccc23)cc1 | 16% | -21% | 11% | 27µM* | -1% | -26%
Cc1cc2c(c(=O)n1Cc1ccccc1)C1O[C@](c3ccsc3)(Cc3ccccc31)O2 | -1%[1.84 µM] | . | -11%[1.84 µM] | -14%[11.5 µM] | . | .
Clc1ccc(C2=NNC(=NCc3ccccc3)SC2)cc1 | ? | 17% | ? | 17µM* | 3% | 0%
COc1ccc(NC(=O)c2cc(C3CC3)on2)c(OC)c1 | ? | 20µM* | ? | ? | 18µM* | ?
C=CC(C)(C)c1cc2cc3ccoc3cc2oc1=O | -3% | -11% | 2% | 21µM* | 4% | 4%
COc1ccc(CC2=C(O)c3ccccc3C(=O)C2=O)cc1 | 2% | . | 6% | 1% | -7% | 0%
Cc1cc(-c2cc(N)n(-c3ccccc3)n2)c(C)n1C1CCCC1 | 3.5µM* | 1% | 1.6µM* | 6µM* | ? | 2%
O=C(Nc1ccc(Cl)cn1)c1cccc(OCc2ccccc2)c1 | 0% | . | 26% | ? | 6% | -13%
COc1ccc(NC(=O)CSc2n[nH]c(-c3ccncc3)n2)cc1Cl | . | . | . | . | 10% | 1%
COc1ccc(/C=N/NS(C)(=O)=O)c(OC)c1 | -8% | -5% | -3% | 5% | -3% | -3%
CCOc1ccc(C(=O)NCCc2sc(-c3cccc(F)c3)nc2C)cc1OCC | . | . | . | -14% | . | .
CCc1ccc(NC(=O)Nc2cccc(OC)c2)cc1 | 2.8µM* | 14µM* | 3.2µM* | 2.7µM* | ? | -5%
Cc1ccc(-c2cc(C(=O)NCc3cnn(C)c3C)c3ccccc3n2)cc1C | . | ? | . | 2.1µM* | . | .
CCN(C(=O)CSc1nc2ccccc2n1CC(=O)Nc1cccc(C#N)c1)c1ccccc1 | . | . | . | -11% | . | .
CC(C)n1c(CN(C)c2ccccc2)nc2ccccc21 | -5% | . | -2% | -10% | -7% | 4%
O=C(Nc1cccc(F)c1)Nc1ccc2c(c1)CCC2 | 2.5µM* | . | 2.5µM* | 3.4µM* | ? | 0%
CCOc1ccc(NC(=O)c2cc(S(=O)(=O)N3CCCCCC3)cn2C)cc1 | . | . | . | 3% | . | .
COCCOC(=O)c1[nH]c2c(c1C)C(=O)CC(c1cccs1)C2 (centres undefined) | -26% | -57% | -10% | 1% | 8% | 1µM*
CCc1ccc(NC(=O)Cn2cnc3sc(C)c(S(=O)(=O)N4CCN(c5ccccc5OC)CC4)c3c2=O)cc1 | . | 16% | . | 4% | . | .
N#C/C(=C\c1ccc(N2CCOCC2)o1)C(=O)NCC1CCCO1 (centres undefined) | -36% | . | -28% | 0% | 1% | -5%
CCOc1ccc(NC(=O)N2CC=C(c3c[nH]c4ccccc34)CC2)cc1 | . | . | . | -4% | . | .
COc1ccc(OCC(=O)N/N=C2/C=C(C)CC2)cc1 | 0% | 3% | -12% | -6% | -1% | -1%
CSc1ccccc1OCc1cc(C(=O)N(C)Cc2ccc(C)o2)no1 | ? | . | 4µM* | 17µM* | ? | 0%
Nc1cnn([C@@H]2O[C@H](CO)[C@@H](O)[C@H]2O)c(=O)n1 | . | 22µM* | . | . | . | .
CCN(C(=O)CCN1C(=O)/C(=C/c2ccccc2)SC1=S)C1CCS(=O)(=O)C1 (centres undefined) | -18% | . | -22% | 24µM* | -8% | -13%
CCN(C(=O)Cn1ncc2c(=O)oc3ccccc3c21)c1ccccc1F | . | 7% | . | -8% | . | .
Cc1ccc(CC(=O)O/N=C(\N)c2ccccn2)cc1 | 4.5µM* | . | ? | 4.8µM* | ? | -13%
COC(=O)c1cn[nH]c1NC(=S)Nc1ccccc1C | ? | 4% | 3.5µM* | 7.6µM* | ? | .
